Assay results published in PubChem BioAssay (NCI).
Compounds without any hit were thinned out: in the full panel of roughly 83,000, 20% have a hit.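 In brief: 96-well plates, 48 h treatment, single concentration, percent growth endpoint.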 Calls of active or inactive are those of the source. Rule for the calls: active = growth percent below 10; inactive = the rest.

What was measured:
Test in all cases: NCI-60 one-dose screen, 48 h (100 = growth as untreated, 0 = no growth, -100 = all killed)
SK-MEL-2 melanoma = details: 10 µM unless noted
EKVX NSCLC = details: 10 µM
SN12C renal = details: 10 µM unless noted
UO-31 renal = details: 10 µM unless noted
TK-10 renal = details: 10 µM unless noted
ACHN renal = details: 10 µM unless noted
CAKI-1 renal = details: 10 µM unless noted
A498 renal = details: 10 µM unless noted
CCRF-CEM leukemia = details: 10 µM
MOLT-4 leukemia = details: 10 µM unless noted

Measured: growth

CC(C)(C)OC(=O)N1C/C(=C\c2ccccc2)C(=O)/C(=C/c2ccccc2)C1
inactive: SK-MEL-2 melanoma 94.2% | EKVX NSCLC 97.7% | SN12C renal 93.5% | UO-31 renal 71.9% | TK-10 renal 102% | ACHN renal 106% | CAKI-1 renal 84.8% | A498 renal 101% | CCRF-CEM leukemia 76.4% | MOLT-4 leukemia 71.8%

O=C(Nc1cccc(Cn2c(=O)[nH]c3ccc(Oc4ncccn4)cc3c2=O)c1)c1ccc(Cl)cc1
inactive: SK-MEL-2 melanoma 59.5% | EKVX NSCLC 52.3% | SN12C renal 63.5% | UO-31 renal 47.7% | TK-10 renal 58.5% | ACHN renal 40.3% | CAKI-1 renal 60.9% | A498 renal 53.4% | CCRF-CEM leukemia 47% | MOLT-4 leukemia 22.5%

COC1(OC)N=C(N)C2(C#N)C3(C(=O)Nc4ccccc43)C12C#N (stereo not given)
inactive: SK-MEL-2 melanoma 83.5% | EKVX NSCLC 77.4% | SN12C renal 93.8% | UO-31 renal 52.9% | TK-10 renal 98% | ACHN renal 67.3% | CAKI-1 renal 21.3% | CCRF-CEM leukemia 77.8% | MOLT-4 leukemia 88.7%
active: A498 renal -9.49%

CCOC(=O)CNS(=O)(=O)CC(=O)c1ccccc1
inactive: SK-MEL-2 melanoma 128% | EKVX NSCLC 90.3% | SN12C renal 84.2% | UO-31 renal 86.6% | TK-10 renal 80.9% | ACHN renal 99.5% | CAKI-1 renal 93% | A498 renal 117% | CCRF-CEM leukemia 105% | MOLT-4 leukemia 109%

O=C(Nn1cnc2ccccc21)N1CCCC1
inactive: SK-MEL-2 melanoma 116% | EKVX NSCLC 94% | SN12C renal 106% | UO-31 renal 88.1% | TK-10 renal 113% | ACHN renal 99.1% | CAKI-1 renal 98.8% | A498 renal 115% | CCRF-CEM leukemia 127% | MOLT-4 leukemia 87.1%

COc1ccc2sc(-n3nc4nc5n(c(=O)c4c3N)-c3ccccc3Sc3ccccc3-5)nc2c1
inactive: SK-MEL-2 melanoma 81.5% | EKVX NSCLC 42.1% | SN12C renal 76.7% | UO-31 renal 31.8% | TK-10 renal 102% | ACHN renal 72.3% | CAKI-1 renal 57.7% | A498 renal 117% | CCRF-CEM leukemia 68.1% | MOLT-4 leukemia 49.4%
